The nature of experiment [1]: NCI Yeast Anticancer Drug Screen. Data for the rad50 strain (AID 155).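 Also: 0% = growth of vehicle-only cultures of the same strain.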 To be noted: S. cerevisiae rad50 strain growth inhibition; at 50.0 µM; active compounds read high. The gist of the method:
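Growth of the mutant yeast was measured after compound exposure and referenced to vehicle-treated cultures.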

Experiment [2] in a line: NCI Yeast Anticancer Drug Screen. Data for the mec2-1 strain (AID 157). To be noted: S. cerevisiae mec2-1 strain, at 50.0 µM, active compounds read high. The gist of the method: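 Using mec2-1 yeast: add compound, measure growth, express inhibition versus vehicle-treated cultures.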
Experiment [3] in a line: NCI Yeast Anticancer Drug Screen. Data for the sgs1 mgt1 strain (AID 161).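 Also: 0% = growth of cultures given vehicle only.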 To be noted: S. cerevisiae sgs1 mgt1 strain, at 50.0 µM, active compounds read high. The gist of the method:
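Growth of a repair-deficient yeast mutant was monitored after compound treatment and expressed as inhibition relative to vehicle-treated cultures.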

The nature of experiment [4]: NCI Yeast Anticancer Drug Screen. Data for the cln2 rad14 strain (AID 165).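 Also: 0% = growth equal to vehicle treated cultures.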 To be noted: S. cerevisiae cln2 rad14 strain, at 50.0 µM, active compounds read high. The gist of the method:
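Yeast strain cln2 rad14, bearing defects in cell cycle control and DNA repair, serves as the test system; values reflect growth inhibition compared with vehicle.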

Experiment [5] is described as follows: NCI Yeast Anticancer Drug Screen. Data for the bub3 strain (AID 167). To be noted: S. cerevisiae bub3 mutant strain, at 50.0 µM, active compounds read high. The gist of the method:
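Whole-cell yeast assay. The mutant strain was incubated with compounds, and growth inhibition was determined by comparison with vehicle-treated cells.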

The nature of experiment [6]: NCI Yeast Anticancer Drug Screen. Data for the mlh1 rad18 strain (AID 175). To be noted: S. cerevisiae mlh1 rad18 strain growth inhibition; at 50.0 µM; active compounds read high. The gist of the method:
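Steps: expose repair-defective yeast to compound; measure growth; express inhibition against vehicle-treated controls.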

The structures appear in SMILES notation. Compounds without any hit were thinned out: in the full panel of roughly 79,000, 15% have a hit. A number with no mark means an inactive call. Active and inactive are the calls of the source. Rule as the data show it: active = growth inhibition above about 70%; inactive = the rest.

On to `O=S1CCCO1` (stereo unspecified), for which the growth inhibition was -7.55% in experiment [1]; -8.6% in experiment [2]; -13.8% in experiment [3]; -41.2% in experiment [4]; 11% in experiment [5]; 0.3% in experiment [6].
Turning to `O=C(O)COc1ccccc1Cl`, the growth inhibition in experiment [1] was 34.6%; in experiment [2], 13.3%; in experiment [3], 22.5%; in experiment [4], 19.8%; in experiment [5], 26.1%; in experiment [6], 11.8%.
`N#CC(NC12CC3CC(CC(C3)C1)C2)c1ccccc1C(F)(F)F` (stereo unspecified): the growth inhibition in experiment [1] was -18.6%; in experiment [2], 7.3%; in experiment [3] it was -30.9%; in experiment [4], 10.4%; in experiment [5], -30.1%; in experiment [6], -12.9%.
On to `S=C(N/N=C\c1ccc(Cl)cc1Cl)Nc1ccc2cn[nH]c2c1`, for which the growth inhibition in experiment [1] is 20%; in experiment [2], 17.2%; in experiment [3] it was 28.2%; in experiment [4] it was -38%; in experiment [5], 2%; in experiment [6] it was 31.8%.
In the case of `c1ccc(CSCCc2ccncc2)cc1`, the growth inhibition in experiment [1] was 16.4%; in experiment [2], -13.6%; in experiment [3], -21.1%; in experiment [4], -3.2%; in experiment [5] it was -3.55%; in experiment [6] it was 20.2%.
As to `Cc1cc(C)c(C#N)c(SC(C(=O)Nc2cc(C(F)(F)F)ccc2Cl)c2ccccc2)n1` (stereo unspecified), the growth inhibition is 2.35% in experiment [1]; -13.2% in experiment [2]; 23.6% in experiment [3]; 19.1% in experiment [4]; 2.95% in experiment [5]; 8.25% in experiment [6].
As for `Cc1ccc(S(=O)(=O)n2cnc(CC(NC(=O)C3CCC(=O)N3C(=O)OCc3ccccc3)C(=O)N3CCCC3C(=O)NN)c2)cc1` (stereo unspecified), the growth inhibition in experiment [1] was -38.9%; in experiment [2], -43.1%; in experiment [3], -30.8%; in experiment [4], -9.95%; in experiment [5] it was -30.9%; in experiment [6], -18.2%.
With `C=Cc1ccc(-c2ccccc2)cc1`, the growth inhibition was 7.1% in experiment [1]; -14.7% in experiment [2]; -25.5% in experiment [3]; -43.2% in experiment [4]; -5.8% in experiment [5]; -0.65% in experiment [6].
For the compound `O=C(NO)c1cc(O)c(O)c(O)c1`, the growth inhibition was -14.5% in experiment [1]; 1.75% in experiment [2]; -16.7% in experiment [3]; -11.6% in experiment [4]; -5.75% in experiment [5]; -25.4% in experiment [6].
With `CCCCNCCCNCCCC`, the growth inhibition was 4.95% in experiment [1]; -3.4% in experiment [2]; 0.65% in experiment [3]; -0.7% in experiment [4]; 25.5% in experiment [5]; 2.6% in experiment [6].
As for `C=CCOC(=O)c1cccc(C)c1`, the growth inhibition in experiment [1] is 9.7%; in experiment [2], 0.3%; in experiment [3], -1%; in experiment [4] it was -41.4%; in experiment [5] it was 9.9%; in experiment [6], 7.7%.
For `CC1(C)CCCC(OC(=O)c2ccc([N+](=O)[O-])cc2)C1` (stereo unspecified), the growth inhibition was 10.4% in experiment [1]; -17.5% in experiment [2]; -1.3% in experiment [3]; -2.05% in experiment [4]; 7.5% in experiment [5]; -10.6% in experiment [6].
In the case of `CCOC(=O)C1CSC(c2ccccc2)=N1` (stereo unspecified), the growth inhibition in experiment [1] is 8.75%; in experiment [2] it was -4.4%; in experiment [3], -2.35%; in experiment [4] it was -4.25%; in experiment [5] it was -8.35%; in experiment [6] it was 27.1%.
In the case of `Cc1cc(=O)[nH]c(=O)[nH]1`, the growth inhibition in experiment [1] was 5.85%; in experiment [2], -7.55%; in experiment [3] it was -16.6%; in experiment [4], -4.15%; in experiment [5], -17.7%; in experiment [6], -5.4%.
On to `CCCC(C)(C)COC(=O)Cc1ccccc1`, for which the growth inhibition in experiment [1] is 40.3%; in experiment [2], 42%; in experiment [3], 55.9%; in experiment [4], 23.8%; in experiment [5] it was 23.6%; in experiment [6], 46.2%.
For the compound `OC(CC1=NCCS1)(c1ccccc1)c1ccccc1`, the growth inhibition in experiment [1] was 98% (active); in experiment [2], 98.8% (active); in experiment [3], 96.8% (active); in experiment [4], 98.1% (active); in experiment [5] it was 98.2% (active); in experiment [6] it was 98.2% (active).
Turning to `Cc1cccc(/C=N\N=C\c2cccc(C)n2)n1`, the growth inhibition in experiment [1] is 3.9%; in experiment [2], -10.2%; in experiment [3], -3.25%; in experiment [4] it was -3%; in experiment [5] it was -1.45%; in experiment [6] it was 23.3%.
Turning to `CC(CCc1nc2ccccc2[nH]1)c1nc2ccccc2[nH]1` (stereo unspecified), the growth inhibition in experiment [1] is -18.6%; in experiment [2] it was 2.05%; in experiment [3], -0.8%; in experiment [4], 18.1%; in experiment [5], 14.8%; in experiment [6], 17.4%.
Take `Nc1c(C(=O)Nc2ccc(S(N)(=O)=O)cc2)[n+]([O-])c2ccccc2[n+]1[O-]`: the growth inhibition in experiment [1] was -7.9%; in experiment [2], -9.8%; in experiment [3], 0.5%; in experiment [4] it was 1%; in experiment [5], -9.95%; in experiment [6] it was -6.45%.
As to `CCOc1ccc(N=C2NC(=O)C(CC(=O)Nc3ccc(Cl)cc3Cl)S2)cc1` (stereo unspecified), the growth inhibition in experiment [1] is 15%; in experiment [2], 15.3%; in experiment [3] it was -7.4%; in experiment [4] it was -51.9%; in experiment [5] it was -6%; in experiment [6], 27.2%.
Regarding `NC(=O)NC(=O)C1C2CC3OC(=O)C1C3C2` (stereo unspecified), the growth inhibition in experiment [1] is 13.6%; in experiment [2] it was -4.35%; in experiment [3], -3.2%; in experiment [4], -37.9%; in experiment [5], 2.45%; in experiment [6], 20.9%.
